The source made the active and inactive calls.

One experiment addresses Albumin (Bos taurus) (UniProt P02769). Nature of the experiment: compounds binding labelled BSA control protein – biochemical, small-molecule microarray, Alexa647 label, 635/667 nm fluorescence, artefact control for SMM control protein annotation, profiling panel (AID 1118).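 Further: score merges 667 nm emission intensity and signal-to-noise per printed compound spot.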 To be noted: BSA-A647 binding, fluorescence 635 nm, higher = more signal.
Experiment [1] can be described thus: probe aXIP binding to arrayed compounds – biochemical, NeuroSMM set, 635/667 nm fluorescence, primary screen (AID 1119).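 Further: probe is the protein aXip251-270 applied at 1 µg/mL to compound-printed slides; binding of probe to printed compounds measured as 667 nm fluorescence plus signal to noise.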 The note with it: small-molecule microarray, higher = more signal, called active from +8 up or from −8 down.
Experiment [2] in a line: probe aNOTCH3 binding on compound microarray – biochemical, small-molecule microarray, 635/667 nm fluorescence, primary screen (AID 1120).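 Further: probe is a biotin-tagged antibody raised against NOTCH3 rather than NOTCH3 protein; score merges spot fluorescence near 667 nm with spot signal to noise.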 The note with it: higher = more signal.
Experiment [3] can be described thus: probe aNOTCH2 binding on compound microarray – biochemical, small-molecule microarray, 635/667 nm fluorescence, primary screen (AID 1121).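 Further: score merges feature fluorescence read at 667 nm with its signal to noise.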 The note with it: higher = more signal.
For experiment [4], the target named is Carbonic anhydrase 2 (Homo sapiens) (UniProt P00918). The experiment can be described thus: compounds binding carbonic anhydrase 2 – biochemical, small-molecule microarray, Alexa647-labelled CAII, profiling panel (AID 1122). The note with it: CAII-A647 binding fluorescence, higher = more signal.
A short description of experiment [5]: COS7 lysate on small-molecule microarray, probe aHis, 635 nm (AID 1123).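 Further: z-score combines 667nm fluorescence intensity with signal-to-noise per printed compound spot.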 The note with it: COS7 cell lysate, fluorescence, higher = more signal.
Experiment [6] is described as follows: probe aLAP1 signal on lysate-treated microarray – cell lysate, small-molecule microarray, COS7 lysate, primary screen (AID 1124).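 Further: lysate comes from COS7 cells expressing LAP1 and is applied at 0.3 µg/mL; score merges spot fluorescence near 667 nm with signal-to-noise over triplicate slides.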 To be noted: probe aLAP1, fluorescence, higher = more signal.
The next experiment concerns Sam68 (KHDRBS1). The experiment can be described thus: compounds binding KHDRBS1 protein – biochemical, small-molecule microarray, 635 nm fluorescence, primary screen (AID 1125).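 Further: score merges 667 nm channel intensity with signal to noise over triplicate slides.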 To be noted: higher = more signal.
In experiment [7] the test system is Chordin-like protein 2 (CHRDL2). The experiment can be described thus: compounds binding chordin-like 2 – biochemical, small-molecule microarray, 635 nm fluorescence, primary screen (AID 1126).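 Further: printed compound slides probed with Chrdl2 protein at 4 µg/mL for 1 h at 4 C; score merges 667 nm emission intensity with signal to noise over three replicate slides.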 The note with it: fluorescence 635 nm, higher = more signal.
Experiment [8] concerns the target Concanavalin-A (Canavalia ensiformis) (UniProt P02866). Nature of the experiment: compounds binding concanavalin A lectin – biochemical, small-molecule microarray, Alexa647 label, 635 nm, artefact control for SMM control protein annotation, primary screen (AID 1127).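 Further: z combines 667 nm emission intensity with signal-to-noise across three replicate slides.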 The note with it: ConA-A647 binding fluorescence, higher = more signal.
The nature of experiment [9]: compounds binding Alexa647 anti-His antibody – biochemical, small-molecule microarray, 635 nm fluorescence, artefact control for SMM control protein annotation, primary screen (AID 1128).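 Further: score merges feature fluorescence with signal-to-noise for each printed compound spot.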 The note with it: higher = more signal.
For experiment [10], the system named is Human papillomavirus type 1a E7 protein (residues 1-88). Nature of the experiment: HPV1a E7 small-molecule binders, primary screen, biochemical, small-molecule microarray, residues 1-88, 635 nm (AID 1129). To be noted: small-molecule microarray binding, fluorescence 635 nm; higher = more signal.
Experiment [11] addresses Focal adhesion kinase 1 (Homo sapiens) (UniProt Q05397). Nature of the experiment: PTK2 protein binding on printed compound slides – biochemical, small-molecule microarray, 635/667 nm fluorescence, BSA, DTT, primary screen (AID 1130).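 Further: composite of spot emission at 667 nm and signal to noise over triplicate slides.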 To be noted: 635 nm fluorescence, higher = more signal.
Experiment [12] has as its system Fibrinogen (Alexa647-labelled). Nature of the experiment: Alexa647-fibrinogen binding to printed small molecules – biochemical, small-molecule microarray, 635/667 nm fluorescence, artefact control for SMM control-protein annotation, profiling panel (AID 1131).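 Further: z-score merges 667 nm fluorescence with per-spot signal-to-noise over triplicate slides.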 To be noted: fibrinogen-A647 binding fluorescence, higher = more signal.
Experiment [13] concerns the target Follistatin (Homo sapiens) (UniProt P19883). Nature of the experiment: FST protein binding to printed compounds – biochemical, small-molecule microarray, 635/667 nm fluorescence, primary screen (AID 1132). The note with it: 635 nm fluorescence, higher = more signal.
The target in experiment [14] is Fibroblast growth factor 2 (Homo sapiens) (UniProt P09038). Nature of the experiment: basic fibroblast growth factor binding to printed compounds – biochemical, small-molecule microarray, 635/667 nm fluorescence, primary screen (AID 1133). The note with it: FGF2, fluorescence 635/667, higher = more signal.
Experiment [15] is described as follows: JC-1 mitochondrial potential readout, lung cancer cells – cell-based, A549, JC-1 fluorescence, basal, 24 h, 100 nL, profiling panel (AID 1138).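 Further: A549 lung adenocarcinoma cells under basal conditions with no added stimulus; test concentration not given here.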 To be noted: higher = more signal.
For a further experiment, the system named is Lefty1. Nature of the experiment: Lefty1 protein binding to printed compounds – biochemical, small-molecule microarray, 635/667 nm fluorescence, primary screen (AID 1139). The note with it: fluorescence 635/667, higher = more signal.
Experiment [16] concerns wheat germ agglutinin (Triticum aestivum), Alexa647-labelled. The experiment can be described thus: Alexa647-WGA lectin binding to printed small molecules – biochemical, small-molecule microarray, 635/667 nm fluorescence, artefact control for SMM control-protein annotation, profiling panel (AID 1140).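 Further: score merges 667 nm feature emission with signal to noise over triplicate slides.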 The note with it: WGA-A647 binding, 635 nm fluorescence, higher = more signal.

The target in experiment [17] is Luciferin 4-monooxygenase (Photinus pyralis) (UniProt P08659). Nature of the experiment: inhibition of purified Photinus pyralis luciferase – biochemical, luminescence, purified enzyme, 2006 set, primary screen (AID 1141).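 Further: cell-free assay with purified firefly luciferase at 100 ng per well in PBS; test concentration not given here.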 To be noted: purified firefly luciferase, SteadyGlo luminescence, 30 min; higher = more signal, called active from +8 up or from −8 down.
Sequence of Luciferin 4-monooxygenase (Photinus pyralis) (P08659 whole entry, looked up): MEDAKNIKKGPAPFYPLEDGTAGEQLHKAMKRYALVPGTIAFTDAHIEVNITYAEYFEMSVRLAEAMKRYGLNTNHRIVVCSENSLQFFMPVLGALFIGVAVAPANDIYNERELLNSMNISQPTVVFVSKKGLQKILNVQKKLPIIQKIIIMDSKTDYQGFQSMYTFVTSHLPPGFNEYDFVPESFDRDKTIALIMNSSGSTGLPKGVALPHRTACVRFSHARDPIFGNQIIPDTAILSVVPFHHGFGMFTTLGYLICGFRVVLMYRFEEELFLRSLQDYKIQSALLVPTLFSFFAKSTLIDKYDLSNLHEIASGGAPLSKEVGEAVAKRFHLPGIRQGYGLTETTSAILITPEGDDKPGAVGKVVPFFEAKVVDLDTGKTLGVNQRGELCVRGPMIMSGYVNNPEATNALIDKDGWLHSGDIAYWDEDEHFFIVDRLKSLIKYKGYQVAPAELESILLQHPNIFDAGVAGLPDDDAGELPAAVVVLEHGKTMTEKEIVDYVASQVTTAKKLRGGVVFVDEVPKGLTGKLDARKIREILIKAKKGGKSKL

Sequence of Fibroblast growth factor 2 (Homo sapiens) (P09038 whole entry, looked up): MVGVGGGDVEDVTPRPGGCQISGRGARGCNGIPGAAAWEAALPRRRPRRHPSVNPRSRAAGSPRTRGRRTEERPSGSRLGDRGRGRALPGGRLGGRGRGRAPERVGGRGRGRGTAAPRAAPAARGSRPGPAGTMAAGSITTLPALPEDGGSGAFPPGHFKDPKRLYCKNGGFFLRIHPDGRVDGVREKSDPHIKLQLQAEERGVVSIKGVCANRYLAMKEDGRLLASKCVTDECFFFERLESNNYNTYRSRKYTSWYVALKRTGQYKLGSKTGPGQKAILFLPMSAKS
Sequence of Follistatin (Homo sapiens) (P19883 whole entry, looked up): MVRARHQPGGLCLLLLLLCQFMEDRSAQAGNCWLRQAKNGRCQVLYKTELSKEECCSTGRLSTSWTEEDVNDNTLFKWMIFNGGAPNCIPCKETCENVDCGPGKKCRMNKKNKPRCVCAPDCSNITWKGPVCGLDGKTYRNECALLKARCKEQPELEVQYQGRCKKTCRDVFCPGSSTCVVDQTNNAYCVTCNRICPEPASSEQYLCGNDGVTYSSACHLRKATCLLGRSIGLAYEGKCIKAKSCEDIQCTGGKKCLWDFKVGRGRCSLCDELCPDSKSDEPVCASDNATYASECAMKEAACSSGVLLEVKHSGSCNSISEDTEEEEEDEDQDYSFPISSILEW
Sequence of Concanavalin-A (Canavalia ensiformis) (P02866 whole entry, looked up): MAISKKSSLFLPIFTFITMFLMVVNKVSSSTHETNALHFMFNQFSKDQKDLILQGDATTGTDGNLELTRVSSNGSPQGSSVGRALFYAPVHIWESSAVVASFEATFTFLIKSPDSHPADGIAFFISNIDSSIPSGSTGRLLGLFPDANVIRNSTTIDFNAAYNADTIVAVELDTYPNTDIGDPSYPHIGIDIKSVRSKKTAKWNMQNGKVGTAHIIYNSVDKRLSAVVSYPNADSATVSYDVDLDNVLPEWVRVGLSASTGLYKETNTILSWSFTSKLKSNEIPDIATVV
Sequence of Focal adhesion kinase 1 (Homo sapiens) (Q05397 whole entry, looked up): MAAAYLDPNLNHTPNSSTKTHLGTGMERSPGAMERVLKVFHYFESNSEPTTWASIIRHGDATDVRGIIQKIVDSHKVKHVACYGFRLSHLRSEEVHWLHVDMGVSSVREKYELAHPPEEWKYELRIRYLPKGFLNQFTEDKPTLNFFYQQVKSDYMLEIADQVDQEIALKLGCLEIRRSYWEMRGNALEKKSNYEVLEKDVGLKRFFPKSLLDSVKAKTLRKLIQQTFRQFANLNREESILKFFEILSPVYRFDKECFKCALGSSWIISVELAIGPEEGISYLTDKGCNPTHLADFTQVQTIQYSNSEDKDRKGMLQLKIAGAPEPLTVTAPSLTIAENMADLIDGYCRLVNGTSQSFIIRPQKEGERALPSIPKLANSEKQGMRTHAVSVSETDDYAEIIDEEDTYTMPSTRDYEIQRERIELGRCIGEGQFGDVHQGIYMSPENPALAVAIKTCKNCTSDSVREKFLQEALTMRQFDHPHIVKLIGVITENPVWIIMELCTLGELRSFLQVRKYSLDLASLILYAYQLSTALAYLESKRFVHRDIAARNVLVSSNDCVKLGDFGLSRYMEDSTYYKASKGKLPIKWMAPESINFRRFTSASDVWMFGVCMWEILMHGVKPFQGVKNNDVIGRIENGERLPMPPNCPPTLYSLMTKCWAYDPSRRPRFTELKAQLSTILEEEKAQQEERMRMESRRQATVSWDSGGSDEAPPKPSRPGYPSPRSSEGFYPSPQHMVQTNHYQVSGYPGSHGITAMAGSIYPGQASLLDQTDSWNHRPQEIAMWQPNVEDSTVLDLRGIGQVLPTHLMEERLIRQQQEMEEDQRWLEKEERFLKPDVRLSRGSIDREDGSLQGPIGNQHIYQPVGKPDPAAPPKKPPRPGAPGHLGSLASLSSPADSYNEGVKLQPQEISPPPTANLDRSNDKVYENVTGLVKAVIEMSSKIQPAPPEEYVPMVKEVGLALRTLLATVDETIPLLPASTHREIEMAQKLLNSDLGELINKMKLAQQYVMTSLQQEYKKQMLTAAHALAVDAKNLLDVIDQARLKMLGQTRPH
Sequence of Albumin (Bos taurus) (P02769 whole entry, looked up): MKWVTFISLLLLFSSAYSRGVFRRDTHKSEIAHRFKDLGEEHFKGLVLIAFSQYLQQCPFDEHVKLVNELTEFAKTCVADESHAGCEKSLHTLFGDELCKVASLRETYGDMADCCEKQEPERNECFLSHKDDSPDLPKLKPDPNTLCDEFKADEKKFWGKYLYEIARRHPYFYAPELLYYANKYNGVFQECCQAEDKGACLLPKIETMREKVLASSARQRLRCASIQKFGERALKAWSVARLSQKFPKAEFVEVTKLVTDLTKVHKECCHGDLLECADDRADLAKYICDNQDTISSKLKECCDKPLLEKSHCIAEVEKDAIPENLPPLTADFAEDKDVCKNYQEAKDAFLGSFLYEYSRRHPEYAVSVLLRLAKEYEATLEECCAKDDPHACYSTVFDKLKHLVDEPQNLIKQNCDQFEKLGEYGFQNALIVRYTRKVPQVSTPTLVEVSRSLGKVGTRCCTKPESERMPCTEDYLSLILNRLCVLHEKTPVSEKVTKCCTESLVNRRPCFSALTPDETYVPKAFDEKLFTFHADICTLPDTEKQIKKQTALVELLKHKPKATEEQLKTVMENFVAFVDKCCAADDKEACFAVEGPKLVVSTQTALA

`CCCNC(=O)[C@@]1(Sc2ccc(C)cc2)CC(=O)N(Cc2cc(C(F)(F)F)cc(C(F)(F)F)c2)[C@@H]1c1ccc(CO)cc1`: the composite z-score with Albumin (Bos taurus) is -0.919; in [2], -0.163; in [3] it was -0.169; in [4], 0.504; in experiment [5] it was 0.506; in experiment [6], -0.0318. The composite z-score in the experiment with Sam68 (KHDRBS1) was -0.528; in [7], -1.11; in experiment [8], -0.149; in experiment [9], 2.59; in experiment [10], -0.0696; in [11], -0.251. For the same compound, the composite z-score in experiment [12] was -0.452; in experiment [13], -0.245; in experiment [14] it was -0.375; in the experiment with Lefty1, -0.675; in experiment [16] it was -0.037. Moreover, the composite Z-score in [1] is -0.0135 (inactive). Also, the values for the z-score in [15] and in experiment [17] were -0.328 and -0.297 (inactive), respectively.

On to `C=C(CCCC)/C(=C/C[C@@H](OC(C)=O)c1ccc(OCCO)cc1)c1cc(C(=O)OC)ccc1OC`, for which the composite z-score was -0.526 in the experiment with Albumin (Bos taurus); -0.0377 in experiment [2]; -0.092 in [3]; 0.721 in experiment [4]; 1.55 in experiment [5]; 0.155 in [6]. The composite z-score is 1.2 with Sam68 (KHDRBS1); -0.362 in experiment [7]; 0.787 in experiment [8]; -0.435 in [9]; 0.858 in experiment [10]; 0.304 in experiment [11]. In addition, the composite z-score in experiment [12] was -0.156; in [13], 0.335; in experiment [14], -0.0009; in the experiment with Lefty1, 0.548; in experiment [16], 0.94. For the same compound, the composite Z-score in experiment [1] is 0.0578 (inactive). Further, the figures for the z-score in [15] and in experiment [17] were 1.85 and -1.07 (inactive), respectively.

For `O=C1C2C=CC(C(O)c3ccccn3)N(Nc3ccc([N+](=O)[O-])cc3)C2C(=O)N1c1ccccc1` (stereo not given), the composite z-score was found to be 0.89 with Albumin (Bos taurus); 0.0162 in [2]; 0.0215 in [3]; 0.592 in experiment [4]; 0.438 in experiment [5]; 1.85 in experiment [6]. For the same compound, the composite z-score was 0.102 with Sam68 (KHDRBS1); -0.421 in experiment [7]; 1.13 in experiment [8]; 0.344 in [9]; 1.16 in [10]; 0.427 in [11]. In addition, the composite z-score was 1.02 in [12]; 0.336 in experiment [13]; 0.292 in [14]; -0.43 in the experiment on Lefty1; 1.05 in experiment [16]. Besides, the composite Z-score in [1] is 0.0129 (inactive). In addition, the z-score is -0.378 in [15] and 0.654 (inactive) in experiment [17].

Turning to `CC(C)C[C@@H]1NC(=O)[C@@H]2C[C@H](C(=O)NCCCCCCNC(=O)CS)[C@H](c3ccc(O)cc3)N2C1=O`, the composite z-score is -0.025 in the experiment with Albumin (Bos taurus); 0.133 in experiment [2]; -0.0817 in experiment [3]; 0.706 in experiment [4]; 1.91 in experiment [5]; 0.655 in [6]. The composite z-score with Sam68 (KHDRBS1) worked out at 1.28; in experiment [7], 1.26; in experiment [8], 0.995; in [9], 2.1; in experiment [10], 1.28; in experiment [11], 0.116. In addition, the composite z-score is 0.913 in experiment [12]; 1.46 in [13]; 1.62 in experiment [14]; 1.41 with Lefty1; 0.907 in experiment [16]. Besides, in experiment [1], the composite Z-score was 0.0101 (inactive). In addition, the results for the z-score in experiment [15] and in experiment [17] were -1.16 and -0.677 (inactive), respectively.

On to `C=C[C@H](OC)[C@@H](O)c1ccc(OC)c(O)c1`, for which the composite z-score in the experiment with Albumin (Bos taurus) was 0.985; in experiment [2], -0.557; in experiment [3], -0.19; in experiment [4] it was 0.145; in experiment [5], -0.651; in experiment [6], -0.0037. In addition, the composite z-score is -2.47 in the experiment on Sam68 (KHDRBS1); -1.01 in experiment [7]; -1.9 in [8]; -0.495 in experiment [9]; -1.4 in experiment [10]; -0.833 in experiment [11]. The composite z-score in experiment [12] was -1.99; in experiment [13], -0.857; in [14], 0.598; in the experiment with Lefty1, -1.82; in experiment [16], -0.609. The composite Z-score in experiment [1] is -0.272 (inactive). Further, the z-score in experiment [15] was 0.793; in experiment [17], -1.1 (inactive).

The values are drawn from PubChem BioAssay.
